# High-throughput results as filed in PubChem.
# Pf growth 48h: P. falciparum growth inhibition at 48 hours (one generation); 310,000 tested, 5.9% active; Potency, µM (top dose mostly 28.7 µM), for inactives: top-dose activity change, negative = inhibition, usual class: inhibitors; P. falciparum luciferase growth in erythrocytes, 48 h; AID 504832
#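 Here the parasites carry a stable luciferase gene and grow inside erythrocytes in Albumax-based RPMI medium with compound for one erythrocytic cycle. Activity is scored as loss of luminescent signal.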
# AMA1 RON2 block: AMA1-RON2 (P. falciparum) interaction inhibition. AlphaScreen AMA1-biotinylated RON2 peptide binding. Potency, µM (titrated, usually from 58.2 µM), without a hit: at the highest dose activity change, negative = inhibition, most hits filed as inhibitors. 360,000 tested, 0.2% active;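 further: 0% = vehicle wells and -100% = peptide control; nearly all actives have a fitted effect of over 45% in size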
#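 AMA1 (3D7) with his tag at 25 nM final met compounds first, then biotinylated RON2 peptide at 25 nM; detection used donor plus acceptor beads, 10 µg/mL apiece, read by AlphaScreen after 30 min at room temperature.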
# Pf growth 96h: inhibits malaria parasite growth, 96 h. P. falciparum luciferase reporter growth, 96 h. Potency, µM (top dose mostly 28.7 µM), for the others: at the top dose activity change, negative = inhibition, hits mostly inhibitors. 320,000 tested, 6.9% active
#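 Two parasite generations (96 h, 37 C, 5% CO2) of compound exposure in infected erythrocytes (0.05% parasitemia, 2% hematocrit). Luciferase-reporter P. falciparum; decreased luminescence indicates inhibited growth, aimed at apicoplast-acting delayed death.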
# AmpC inh no detg: AmpC beta-lactamase inhibition without detergent; P00811; AmpC nitrocefin hydrolysis, absorbance 480 nm, 0.0001% Triton; Potency, µM (top dose mostly 57.1 µM), for inactives: at the highest dose activity change, negative = inhibition, usual class: inhibitors; 330,000 tested, 0.52% active;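 further: plate controls were no compound for no effect and no enzyme for full effect; nearly all actives have a fitted effect of over 20% in size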
# Target sequence (P00811 whole entry, looked up): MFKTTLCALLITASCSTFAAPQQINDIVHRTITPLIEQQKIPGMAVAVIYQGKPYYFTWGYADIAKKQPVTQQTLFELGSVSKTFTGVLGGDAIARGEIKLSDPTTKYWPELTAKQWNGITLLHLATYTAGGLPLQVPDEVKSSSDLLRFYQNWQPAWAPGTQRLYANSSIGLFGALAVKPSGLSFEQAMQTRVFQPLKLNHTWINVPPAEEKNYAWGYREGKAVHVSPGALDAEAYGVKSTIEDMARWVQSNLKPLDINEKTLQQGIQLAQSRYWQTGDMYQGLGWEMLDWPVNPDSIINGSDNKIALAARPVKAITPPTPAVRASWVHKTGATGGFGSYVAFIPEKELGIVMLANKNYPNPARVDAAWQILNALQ
#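 AmpC (5.3 nM in the dispensed reagent) in 20 mM phosphate pH 7.0 with 0.01% (detergent screen) or 0.0001% Triton X-100 was preincubated with compounds for 15 min at room temperature. Nitrocefin was then added from an 800 uM solution, and hydrolysis was followed at 480 nm.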
# HCV inhibitor: blocks hepatitis C virus. Huh7.5.1 HCVcc-Cre infection, luciferase reporter, 44 h. Potency, µM (top dose mostly 41.8 µM), without a hit: at the top dose activity change, negative = inhibition, usual class: inhibitors. 340,000 tested, 3.4% active. AID 651820
#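 Infectious HCV cell culture screen: compound-treated cells (1,000/well, pre-plated 4 h) are infected with HCVcc-Cre at roughly 0.5 moi and grown 44 h. Infection is quantified by luciferase signal after 15 min substrate incubation at room temperature.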
# AmpC inh detg: AmpC beta-lactamase inhibition with detergent present | AmpC hydrolysis of nitrocefin, absorbance 480 nm, 0.01% Triton | Potency, µM (titrated, usually from 114 µM), for inactives: top-dose activity change, negative = inhibition, most hits filed as inhibitors | 370,000 tested, 0.041% active;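 further: 0% = no-compound wells and -100% = no-enzyme wells; nearly all actives have a fitted effect of over 25% in size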
#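 20 mM phosphate pH 7.0 + 0.01% (detergent screen) or 0.0001% Triton X-100; 5.3 nM AmpC reagent; cpd preinc 15 min RT; nitrocefin (800 uM stock) to start; A480 q20 s × 4 min; Activity was normalised to no-enzyme and no-compound control wells.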
# Numbers without * were called inactive; ? = inconclusive; · = no result given. Shown are actives, neighbours in structure and some others; about 11% of the full set was active somewhere. The call rests on the fitted dose curve; in most records, active means well fitted curve in the direction sought with a large enough effect; inconclusive means small, poorly fitted or top-dose-only effect, or another doubt; inactive means no such curve, though single readings can be large; an effect the other way counts as inactive or inconclusive. Unless noted, on the % scale 0 is the no-effect control and ±100 the full control effect; potency means the concentration at half of the fitted maximal effect.
SMILES,Pf growth 48h,AMA1 RON2 block,Pf growth 96h,AmpC inh no detg,HCV inhibitor,AmpC inh detg
COc1ccc(NC(=O)Nc2cccc([N+](=O)[O-])c2)cc1Cl,6.57µM*,-6.8%,26.5%,-25.0%,?,-12.4%
CCC(OCC(O)CN1CCN(CCN2C(=O)c3cccc4cccc(c34)C2=O)CC1)c1ccccc1 (centres undefined),?,?,?,171.8%,7.94µM*,?
O=c1[nH]c2ccccc2cc1CN(Cc1cccnc1)S(=O)(=O)c1ccc(Cl)cc1,?,-6.8%,?,37.2%,7.5%,-10.6%
COc1ccc2nc(C)cc(SCC(=O)N/N=C/c3ccco3)c2c1,2.1%,9.2%,93.6%,-7.1%,-26.6%,2.5%
Cc1ccc(C(=O)/C=C/NNC(=O)c2ccccc2O)cc1,15.6%,98.7%,-20.5%,-58.1%,0.6%,-9.8%
Cc1nc(-c2ccc(S(=O)(=O)NCc3ccc(N(C)C)cc3)cc2)co1,·,·,·,·,·,-7.4%
Cc1ccc2nc(/C(C#N)=C\c3ccc(Oc4ccc([N+](=O)[O-])cn4)cc3)[nH]c2c1,9.28µM*,24.0%,?,28.2µM*,?,-5.5%
CCn1c(C)nc2cc(C(=O)n3cc(C(=O)c4cc(F)ccc4O)cn3)ccc21,28.4%,·,0.828µM*,-14.2%,-1.2%,0.6%
O=C(/C=C/NNC(=O)c1cccc(Br)c1)c1cccc(Br)c1,9.28µM*,28.9%,·,-33.1%,?,-5.1%
CCOC(=O)c1ccc(NC(=O)CSc2nnc(C3CCCCC3)n2C)cc1,6.57µM*,8.7%,8.28µM*,-0.4%,2.9%,?
O=C1CN(C(=O)N[C@@H](Cc2ccccc2)C(=O)N[C@H](Cc2ccccc2)C(=O)O)c2ccccc2N1,-3.8%,14.9%,-15.8%,-39.6%,0.562µM*,-14.6%
Cc1ccc(C)c(Cn2c(=O)n(-c3ccc(Cl)cc3)c(=O)c3c(C)c(C)sc32)c1,·,·,·,·,·,7.4%
COc1ccc(Oc2nc(SC)nc3ccccc23)cc1,-1.0%,13.9%,37.2%,0.159µM*,?,0.8%
CC(Cc1ccccc1Sc1ccccc1O)N(C)C (centres undefined),·,2.6%,3.7µM*,-7.5%,-14.8%,?
CCc1cccc(NC(=O)CSc2ncc3c(n2)-c2ccc(Cl)cc2N(Cc2ccccc2)S3(=O)=O)c1,·,·,·,·,·,1.0%
O=C(Nc1ccc2c(c1)OCCO2)c1ccc(Br)c(S(=O)(=O)N2CCOCC2)c1,2.33µM*,-6.9%,-19.6%,-4.8%,?,-13.3%
COc1cccc(-c2nc(-c3ccccn3)no2)c1OC,63.8%,17.3%,-12.7%,-4.3%,?,-8.6%
CCN(CC)S(=O)(=O)c1cccc(C(=O)N/N=C(\C)c2ccc(O)cc2O)c1,0.0%,-11.4%,?,-58.4%,8.91µM*,2.0%
Cc1ccccc1NC1=C(Cl)C(=O)OC1OC(=O)c1ccccc1C (centres undefined),-5.5%,-8.1%,?,10µM*,-21.9%,20µM*
O=C(O)c1cccc(C(=O)c2cccc(C(=O)O)c2)c1,28.2%,10.7%,-0.9%,-9.2%,11.6%,?
COc1cc(/C=C(\C#N)c2ccccn2)cc(OC)c1O,-10.8%,-5.8%,-27.6%,-22.0%,?,3.8%
COc1ccc(-c2cn[nH]c2-c2ccc(OCc3ccccc3)cc2O)cc1,?,63.7%,?,-40.1%,?,9.3%
CN1CCC(N(C)C(=O)/C=C/c2cn(-c3ccccc3)nc2-c2cccs2)CC1,5.86µM*,-7.6%,?,221.0%,7.94µM*,3.1%
Cc1ccc(-c2nc(CN(C)C)cc(CN(C)C)c2O)cc1,6.57µM*,12.1%,?,-7.3%,4.1%,?
Cc1cc(C)cc(NC2=C(c3ccccc3)C(=O)c3ccccc32)c1,·,·,·,·,·,24.4%
